Inhibition data for 92 molecules are collected here from PubChem BioAssay AID485346 (Sanford-Burnham Center for Chemical Genomics, 2010).

The campaign covered roughly 330,000 compounds. About 10,000 (3%) were called active.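 How the source made its calls: active means inhibition of at least 50% at 8 µM in the primary screen; inactive means the rest.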 The sample as a whole holds a higher share of actives than the screen did.

In general, inhibition refers to the relative decrease from the control value, in per cent.

The target of the test is Protein Mdm4 (Homo sapiens) + E3 ubiquitin-protein ligase Mdm2 (Homo sapiens) (UniProt O15151+Q00987). In words: disruptors of Mdm2/MdmX RING complex – cell-based, luminescence, split luciferase, SaOS-2, uHTS, primary screen (AID 485346). The note with it: SaOS-2 split-luciferase Mdm2/MdmX complementation, at 8 µM, stronger effect = higher value.
Protein Mdm4 (Homo sapiens) + E3 ubiquitin-protein ligase Mdm2 (Homo sapiens), sequence (O15151 whole entry, looked up): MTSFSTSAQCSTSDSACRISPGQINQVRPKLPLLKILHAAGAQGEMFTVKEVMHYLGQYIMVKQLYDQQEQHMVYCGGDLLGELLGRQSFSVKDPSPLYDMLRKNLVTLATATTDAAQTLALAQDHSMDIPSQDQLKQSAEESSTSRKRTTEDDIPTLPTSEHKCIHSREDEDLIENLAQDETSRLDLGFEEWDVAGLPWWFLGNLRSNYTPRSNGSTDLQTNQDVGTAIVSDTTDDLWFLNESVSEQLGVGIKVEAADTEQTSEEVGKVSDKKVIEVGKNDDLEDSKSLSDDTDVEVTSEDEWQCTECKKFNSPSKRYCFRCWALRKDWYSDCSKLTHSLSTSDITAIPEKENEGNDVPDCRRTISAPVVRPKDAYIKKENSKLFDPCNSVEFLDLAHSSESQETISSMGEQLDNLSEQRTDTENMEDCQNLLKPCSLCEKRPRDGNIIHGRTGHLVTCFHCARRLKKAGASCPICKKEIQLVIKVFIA
Protein Mdm4 (Homo sapiens) + E3 ubiquitin-protein ligase Mdm2 (Homo sapiens), sequence (Q00987 whole entry, looked up): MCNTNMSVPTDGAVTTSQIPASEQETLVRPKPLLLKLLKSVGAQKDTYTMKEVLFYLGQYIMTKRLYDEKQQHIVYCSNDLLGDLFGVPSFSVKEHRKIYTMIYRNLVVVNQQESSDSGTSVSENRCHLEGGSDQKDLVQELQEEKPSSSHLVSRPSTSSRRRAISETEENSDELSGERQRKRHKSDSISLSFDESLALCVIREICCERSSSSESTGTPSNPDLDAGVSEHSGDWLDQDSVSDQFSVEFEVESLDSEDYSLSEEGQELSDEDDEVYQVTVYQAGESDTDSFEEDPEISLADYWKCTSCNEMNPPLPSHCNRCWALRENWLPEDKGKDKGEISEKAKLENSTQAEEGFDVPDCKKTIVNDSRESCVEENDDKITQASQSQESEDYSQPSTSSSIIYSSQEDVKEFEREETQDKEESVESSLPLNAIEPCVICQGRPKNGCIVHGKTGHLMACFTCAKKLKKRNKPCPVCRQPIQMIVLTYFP
On to `O=C(NCCCO)c1cc2c([nH]c3ccccc32)c(-c2ccc(F)cc2)n1`, for which the inhibition is 40.9% (inactive).

On to `CC(C#N)OC(=O)c1cccnc1SCC(=O)Nc1ccc2c(c1)OCO2` (configuration not stated), for which the inhibition is -12.8% (inactive).

Turning to `CCCCNC(=O)C(C)N(CCN(C)C)C(=O)CCCCCN1C(=O)NC(c2ccc(Cl)cc2)C(C(=O)OCc2ccccc2)=C1C` (configuration not stated), the inhibition was 97.4% (active).

Take `CCCCCOC(=O)C1=C(C)Nc2nnnn2C1c1ccc(OC)c(OC)c1OC` (configuration not stated): the inhibition was -18% (inactive).

For the molecule `C/C(=N\Nc1nc(Nc2ccccc2)nc(N2CCOCC2)n1)c1cccs1`, the inhibition is 46.5% (inactive).

`COc1cc2c(cc1OC)CN(C(C)C(=O)Nc1cccc(S(=O)(=O)N3CCOCC3)c1)CC2` (configuration not stated): the inhibition was 21.6% (inactive).

Consider `COCCCNc1nc2c(-c3cccc(C(F)(F)F)c3)nnn2c2ccccc12`, for which the inhibition is 17.3% (inactive).

As for `Cc1cc(C)cc(NC(=O)C(c2ccccc2)N2CCN(CC(=O)N3CCCC3)CC2)c1` (configuration not stated), the inhibition was 24% (inactive).

Turning to `O=c1oc2ccccc2cc1-c1cn(-c2ccccc2)c(=S)[nH]1`, the inhibition is 88.3% (active).

For the molecule `O=C(N[C@H]1C/C=C\C(c2ccc(F)cc2)N(Cc2ccccc2)C(=O)C1)OCC1c2ccccc2-c2ccccc21` (some centres not stated), the inhibition was 20.2% (inactive).

Regarding `CCN1CCN(c2ccc(S(=O)(=O)N3CCCCC3)cc2NC(=O)c2cccc(NC(C)=O)c2)CC1`, the inhibition was 12% (inactive).

Consider `CC(=O)Oc1ccc(-c2nc3c(C)cccc3c(=O)o2)cc1`, for which the inhibition is 15.5% (inactive).

For `O=S(=O)(c1cccs1)N1CCN(CCOc2ccccc2)CC1`, the inhibition is 14.3% (inactive).

Take `Cc1noc(NS(=O)(=O)c2ccc(NC(=O)c3oc4ccc(F)cc4c3C)cc2)c1C`: the inhibition is -34% (inactive).

Regarding `Cc1cccc(NC(=O)N2CCCCCC2)c1C`, the inhibition was 23.2% (inactive).

Consider `Cc1ccc(OCC(O)CN2CCN(CC(O)COc3ccc(C)cc3Cl)CC2)c(Cl)c1` (configuration not stated), for which the inhibition was 73.5% (active).

Take `Cc1ccc(NC(=O)C2CC2)cc1S(=O)(=O)N1CCOCC1`: the inhibition is -2.88% (inactive).

`O=C(Nc1ccncc1)c1c(F)cccc1F`: the inhibition was 52.1% (active).

For the molecule `NC(=O)C1(C(N)=O)OC1c1ccc(Cl)cc1Cl` (configuration not stated), the inhibition was 20.9% (inactive).

In the case of `COC(=O)c1ccc(COC(=O)c2cnc(Cl)c(Cl)c2)cc1`, the inhibition is 0.646% (inactive).

Regarding `C=CS(=O)c1sc(Cl)c(N2CCOCC2)c1[N+](=O)[O-]` (configuration not stated), the inhibition is 25.9% (inactive).

On to `O=C(Nc1ccc(Cl)cc1)Nc1ccc(C(=O)N2CCOCC2)cc1`, for which the inhibition is 9.36% (inactive).

Consider `COc1ccc(CN2[C@@H](CC(=O)O)c3cc(F)ccc3S2(=O)=O)cc1`, for which the inhibition is -1.99% (inactive).

As for `O=C(/C=C/c1ccc(OCc2c(F)cccc2Cl)cc1)N1CCOCC1`, the inhibition was 88.9% (active).

For the molecule `CCN(CC)CCn1cnc2c1c(=O)[nH]c(=O)n2Cc1ccccc1`, the inhibition was 14.5% (inactive).

For the molecule `CN(C(=O)CSc1nncc2ccccc12)C1CCCCC1`, the inhibition is -30.3% (inactive).

As for `CCN(CC(=O)NCc1ccc(Cl)cc1)C(=O)c1c(C)noc1C`, the inhibition was 3.48% (inactive).

Take `CC(C)(C)N1C(=O)[C@H]2[C@@H](c3ccc(Br)cc3)N3C(=O)N(c4cccc(Cl)c4)C(=O)[C@@]3(C)[C@H]2C1=O`: the inhibition is 10.7% (inactive).

`CCOC(=O)/C=c1\s/c(=C\c2ccccc2OC)c(=O)n1CC(=O)N1CCOCC1`: the inhibition was 11.5% (inactive).

Regarding `COc1ccc2sc(-c3ccc(S(C)(=O)=O)cc3)c(-c3ccc(C(N)=O)cc3)c2c1`, the inhibition is 12% (inactive).

For the molecule `CCc1cccc(NC(=O)CCC(=O)O)c1`, the inhibition is 3.13% (inactive).

Turning to `COc1ccc(O)c(C(=O)c2cnc3c(c2)c(-c2ccc(F)cc2)c(C#N)c(=O)n3C)c1`, the inhibition was 12.9% (inactive).

For the molecule `Cc1cc(CNC(=O)c2cccc([N+](=O)[O-])c2)c2ccccc2n1`, the inhibition was 57.9% (active).

On to `O=S(=O)(Nc1nccs1)c1ccc2c(c1)OCCO2`, for which the inhibition is 12.5% (inactive).

As for `CN(C)c1nc(Nc2ccc(Cl)c(Cl)c2)nc(N(C)C)n1`, the inhibition is -14.8% (inactive).

With `CC(=NCc1ccco1)c1c(C(F)(F)F)[nH]n(-c2nc3ccccc3s2)c1=O`, the inhibition is 0.099% (inactive).

`O=C1[C@H]2[C@@H](c3ccc(F)cc3)N3C(=O)N(c4ccc(C(F)(F)F)cc4)C(=O)[C@@]3(Cc3ccccc3)[C@H]2C(=O)N1C1CCCCC1`: the inhibition was 95.3% (active).

With `Cc1nonc1C1CCCN1Cc1nc(-c2ccc(F)cc2F)oc1C` (configuration not stated), the inhibition was 29.7% (inactive).

As for `N=c1n(CCc2ccccc2)c2ccccc2n1Cc1ccccc1F`, the inhibition was 64.2% (active).

Consider `CC1CC(C)CN(S(=O)(=O)c2cccc(C(=O)N3C(=O)c4cccc(N)c4C3=O)c2)C1` (configuration not stated), for which the inhibition was 19.4% (inactive).

For the molecule `CC(=NCc1ccco1)C1=C(O)c2ccccc2C1=O`, the inhibition is -27.5% (inactive).

Regarding `O=C(COC(=O)CNC(=O)C1CCCCC1)NCc1ccccc1`, the inhibition was 17.1% (inactive).

As for `Cc1ccc2nc(NC(=O)C3CSC4(C)CCC(=O)N34)sc2c1` (configuration not stated), the inhibition was 11.9% (inactive).

As for `COc1ccccc1C1CC(=O)n2c(nc(-c3ccccc3)c2-c2ccccc2)S1` (configuration not stated), the inhibition was -21.8% (inactive).

As to `COc1ccc(Br)cc1CN(C)C(=O)C1CC(=O)N(C2CCCC2)C1` (configuration not stated), the inhibition was 9.72% (inactive).

As to `CC1CN(C(=O)CCC(=O)NCCCN2CCC(Cc3ccccc3)CC2)c2cc(Cl)ccc2O1` (configuration not stated), the inhibition is 90.6% (active).

As to `N#Cc1nc(-c2cccc3ccccc23)oc1N`, the inhibition was 23% (inactive).

As for `COc1ccc(-c2c(C)cc3oc(=O)cc(-c4ccccc4)c3c2C)cc1F`, the inhibition was 2.64% (inactive).

On to `CCOc1ccccc1NS(=O)(=O)c1cc2c3c(c1)C(C)C(=O)N3CCC2` (configuration not stated), for which the inhibition is 14.9% (inactive).

As to `CC(C)[C@@H](C(=O)O)N(Cc1cccc(CN([C@H](C(=O)O)C(C)C)S(C)(=O)=O)c1)S(C)(=O)=O`, the inhibition is 9.86% (inactive).

As for `O=C(/C(=C/c1cccc(Cl)c1)c1nc2ccccc2[nH]1)c1ccccc1`, the inhibition is 100% (active).

With `CS(=O)(=O)c1ccc(Cl)c(NC(=O)COC(=O)c2ncc(Cl)c(Cl)c2Cl)c1`, the inhibition was 13.8% (inactive).

Turning to `O=C1NC(c2cc3c(cc2Cl)OCO3)Oc2ccccc21` (configuration not stated), the inhibition was 2.99% (inactive).

Consider `O=c1c2ccccc2nc2n1C(CSCc1cccc(C(F)(F)F)c1)CS2` (configuration not stated), for which the inhibition was 0.237% (inactive).

For the molecule `CCc1nnc(NC(=O)CCC(=O)N2CCN(c3cc(C)ccc3C)CC2)s1`, the inhibition is 13.7% (inactive).

As to `O=C(N/N=C\c1cc2c(cc1Cl)OCO2)c1ccc(Br)s1`, the inhibition is 87.3% (active).

As to `Cc1cccc(N2O[C@H]3C=CC2CCCC3)n1`, the inhibition is 15.6% (inactive).

For `COc1cc(Cl)c(C)cc1NC(=O)[C@@H]1CCCN1C(=O)c1cccs1`, the inhibition was 6.14% (inactive).

With `CCCCn1c(=S)[nH]c2cc(S(=O)(=O)N3CCCCC3)ccc21`, the inhibition was -7.07% (inactive).

With `O=S(=O)([N-]c1nc2ccccc2nc1-[n+]1ccc(Cc2ccccc2)cc1)c1ccc(Br)s1`, the inhibition is 71.9% (active).

On to `Cc1nc(C)c(C(=O)N(c2ccc(C)c(C)c2)C(C(=O)NCc2ccco2)c2ccccc2)s1` (configuration not stated), for which the inhibition was -6.49% (inactive).

On to `O=C(CSc1nc2ccc(Nc3nc(N4CCOCC4)nc(N4CCOCC4)n3)cc2s1)NCc1ccco1`, for which the inhibition is 20.3% (inactive).

As for `CC1CCCCC1NC(=O)/C(C#N)=C/C=C/c1ccccc1[N+](=O)[O-]` (configuration not stated), the inhibition was 99.6% (active).

In the case of `CCOC(=O)c1ccc2c(c1)nc(C)n2CC`, the inhibition was -24.3% (inactive).

Consider `C=C(C)C(=O)Nc1cccc(C2=NOC3(C2)C[C@H](C(N)=O)N(C(=O)C(c2ccccc2)c2ccccc2)C3)c1` (some centres not stated), for which the inhibition was 16.4% (inactive).

Regarding `CCCN(CCC)S(=O)(=O)c1ccc(C(=O)NNC(=O)c2cc(OC)c(OC)c(OC)c2)cc1`, the inhibition was -7.78% (inactive).

On to `Cc1c(Cl)cccc1NC(=S)NCC(O)c1ccccc1` (configuration not stated), for which the inhibition was -14.3% (inactive).

For `COCc1cc(C)nc2sc(C(=O)NC3CCCCC3)c(N)c12`, the inhibition was 7.84% (inactive).

As for `O=C(CSc1nccn1-c1cccc(F)c1)NC1CCCC1`, the inhibition is 6.79% (inactive).

Take `Fc1ccc(N2N=C(c3cccs3)CC2c2ccco2)c(F)c1` (configuration not stated): the inhibition was 2.13% (inactive).

In the case of `CC(=O)C1=C(O)C(=O)N(c2ccc(Br)cc2)C1c1ccc([N+](=O)[O-])cc1` (configuration not stated), the inhibition is 16.7% (inactive).

Take `O=[N+]([O-])c1ccc(Oc2ccc(F)cc2Br)c2ccncc12`: the inhibition was 78% (active).

On to `O=c1[nH]cccc1-c1nc2ccccc2n1Cc1ccc(Cl)cc1`, for which the inhibition is -9.95% (inactive).

As for `CC1=CC(C)(C)Nc2ccc(OC(=O)CN3C(=O)C4CCCCC4C3=O)cc21` (configuration not stated), the inhibition was 54% (active).

Turning to `CCc1ccc(C(CNc2nc(C(F)(F)F)nc3ccccc23)N(C)C)cc1` (configuration not stated), the inhibition is 20.9% (inactive).

Consider `COc1ccc(N2C(=O)C(O)C2c2ccc(C)cc2)cc1` (configuration not stated), for which the inhibition was 17.5% (inactive).

Regarding `COc1ccc2c(c1)c1nc3n(c(=O)c1n2CC(=O)Nc1ccccc1)CCS3`, the inhibition is 41.9% (inactive).

As for `CCN(C(=O)COC(=O)CCC(=O)c1cccs1)C1CCCCC1`, the inhibition was 18.7% (inactive).

On to `CC(O)CN(Cc1ccc(Cl)cc1)CC(C)O` (configuration not stated), for which the inhibition was 14.3% (inactive).

As for `COCCNC(=O)c1ccc(S(=O)(=O)c2ccc(Cl)cc2)c(NC(C)=O)c1`, the inhibition is 14.7% (inactive).

For the molecule `O=C(NC1(C(F)(F)F)NC(=O)N(C2CCCCC2)C1=O)c1ccco1` (configuration not stated), the inhibition is 1.56% (inactive).

With `CCC(C(=O)NCc1cccnc1)n1nc(C)c2sc3ccccc3c2c1=O` (configuration not stated), the inhibition was 20.9% (inactive).

As to `COc1ccc(-c2nc3cnccn3c2NC2CCCCC2)cc1-c1cccc(Cl)c1`, the inhibition was 34.9% (inactive).

Regarding `COc1ccc(S(=O)(=O)N2CCOCC2)cc1NC(=O)CSc1cc(C)ccc1C`, the inhibition is 9.92% (inactive).

For the molecule `CN(c1ccccc1)S(=O)(=O)c1ccc(C(=O)N2CCN(c3ccccc3Cl)CC2)cc1`, the inhibition was 28.8% (inactive).

Turning to `COc1ccc(C2=Nn3c(nnc3-c3ccccc3OC)SC2)cc1OC1CCCC1`, the inhibition is 88.2% (active).

As to `Cc1cccc([C@@H]2[C@@H]3C(=O)N(Cc4ccccc4)C(=O)[C@@H]3[C@]3(Cc4ccc(Cl)cc4)C(=O)N(c4cccc(Cl)c4)C(=O)N23)c1`, the inhibition is 8.94% (inactive).

Turning to `Cc1ccc(OCC(=O)OC(C)CN(C)Cc2ccccc2)cc1` (configuration not stated), the inhibition was -13.3% (inactive).

As for `O=C(NC1(C(F)(F)F)NC(=O)N(Cc2cccnc2)C1=O)c1ccccc1Cl` (configuration not stated), the inhibition was 1.79% (inactive).

In the case of `O=C(CC(O)(C(F)(F)F)C(F)(F)F)Nc1ccc(Cl)c(Cl)c1`, the inhibition is 83.5% (active).

Consider `Cc1csc(NC(=O)c2ccc(C)s2)n1`, for which the inhibition is -81.3% (inactive).

`CC[C@]1(C(=O)OC)[C@H]2C(=O)N(Cc3ccccc3)C(=O)[C@H]2[C@H]2CN=C(SCc3ccc(C#N)cc3)N21`: the inhibition is 93% (active).
